In PubChem BioAssay (EPA / NIEHS) one finds outcome and AC50 data, which are given here for 13 molecules.

Usually AC50 stands for the midpoint of the concentration-response curve, whichever way the signal moves.

Inconclusive results are not listed. More than one record can exist for a structure, and the calls need not agree. Active and inactive are the calls of the source. The calls were made as follows, unless noted: active = hit-call score of the fitted dose curve at least 0.9, where 1 is the maximum; inactive = score below 0.9.

Read-out in test [1]: Monocyte Chemoattractant Protein-1 (MCP1), CCL2 (gene 6347)
Description: BSK_SAg_MCP1: BioMAP Diversity Plus: SAg Assay for Monocyte Chemoattractant Protein-1 (MCP1) Biomarker Activity (AID 2283090). Particulars: primary human HUVEC with PBMC; actives raise or lower the signal. The method, boiled down: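 MCP-1 levels in the endothelial–PBMC SAg co-culture were quantified by ELISA at 24 h post-dosing; both increases and decreases versus DMSO scored. Cytotoxicity monitored by SRB total protein in parallel cultures.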

Read-out in test [2]: E-selectin (Homo sapiens) (UniProt P16581)
Description: BSK_SAg_Eselectin: BioMAP Diversity Plus: SAg Assay for Eselectin Biomarker Activity (AID 2283091). Particulars: primary human HUVEC with PBMC; actives raise or lower the signal. The method, boiled down:
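Human umbilical vein endothelial cells co-cultured with peripheral blood mononuclear cells, SAg system. E-selectin is measured by ELISA 24 h after dosing and fitted bidirectionally against DMSO. Cytotoxicity is checked by SRB staining of parallel cultures.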

Read-out in test [3]: Monokine induced gamma interferon (MIG), CXCL9 (gene 4283)
Description: BSK_SAg_MIG: BioMAP Diversity Plus: SAg Assay for Monokine induced gamma interferon (MIG) Biomarker Activity (AID 2283092). Particulars: primary human HUVEC with PBMC; actives raise or lower the signal. The method, boiled down: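 Endothelial cells and PBMC were co-cultured, exposed to test chemicals, and sampled 24 h later. MIG was measured by ELISA, and responses were fitted in both directions relative to DMSO.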

Test [4] in a line: BSK_SAg_PBMCCytotoxicity: PBMC Cytotoxicity Assessment in the BioMAP Diversity Plus: SAg Assay (AID 2283093).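 Also: PBMC viability measured as Alamar Blue reduction fluorescence at 546/580 nm; fitted both ways against DMSO so a hit may be loss or gain of signal.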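 As to AC50: PBMC superantigen activated with SEB plus TSST-1 one hour after compound addition.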 Particulars: primary human HUVEC with PBMC. An outline of the steps:
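HUVEC/PBMC co-culture; PBMC exposed to chemical 1 h before SEB and TSST-1 activation (20 ng/mL each), incubated 90 h, then Alamar Blue 6 h, fluorescence 546/580 nm. Bidirectional fit versus DMSO baseline.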

Read-out in test [5]: Interleukin-8 (IL8), CXCL8 (gene 3576)
Description: BSK_SAg_IL8: BioMAP Diversity Plus: SAg Assay for Interleukin-8 (IL8) Biomarker Activity (AID 2283094). As to conditions: primary human HUVEC with PBMC; actives raise or lower the signal. An outline of the steps: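 ELISA read-out of IL-8 in a primary human vascular co-culture (umbilical vein endothelium plus PBMC), taken 24 h after compound addition. Values derive from bidirectional fits against DMSO negative controls.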

Test [6] can be described thus: BSK_SAg_Proliferation: Cell Proliferation Assessment in the BioMAP Diversity Plus: SAg Assay (AID 2283095).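 Also: relative cell number as total protein by SRB absorbance in sub-confluent culture.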 Particulars: primary human HUVEC with PBMC. An outline of the steps:
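Cells (endothelium plus PBMC, human primary) were dosed with chemical, cultured 96 h, fixed in 10% TCA and stained with 0.1% SRB. Absorbance at 560 nm gave relative protein, fitted bidirectionally relative to DMSO.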

Test [7] in a line: BSK_SAg_SRB: Viability Assessment in the BioMAP Diversity Plus: SAg Assay (AID 2283096).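 Also: cells read one day after compound addition; hits may be either gain or loss of signal compared with DMSO.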 As to conditions: primary human HUVEC with PBMC. The method, boiled down: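 Human umbilical vein endothelial cells co-cultured with PBMC, read 24 h after compound dosing. Total protein measured by sulforhodamine B staining (0.1% SRB after 10% TCA fixation, absorbance 560 nm); bidirectional fit versus DMSO baseline.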

Test [8] has as its target human CYP1A1, CYP1A1 (gene 1543) (UniProt P04798). Description: NVS_ADME_hCYP1A1: NovaScreen (NVS) CYP450-related Enzyme Activity (ADME) Assay for human CYP1A1 (AID 2283100; active = hit-call score of the fitted dose curve at least 0.9, where 1 is the maximum). An outline of the steps: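 Recombinant CYP1A1 with a fluorogenic substrate, cell-free, read 1 h after dosing; acetonitrile as negative control. Single-concentration screen at 10 uM in duplicate, then concentration-response up to 20 uM for chemicals meeting ~30% inhibition threshold.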

In test [9] the target is human CYP2A6, CYP2A6 (gene 1548) (UniProt P11509). Description: NVS_ADME_hCYP2A6: NovaScreen (NVS) CYP450-related Enzyme Activity (ADME) Assay for human CYP2A6 (AID 2283099; active = hit-call score of the fitted dose curve at least 0.9, where 1 is the maximum). As to the method: NVS_ADME_hCYP2A6 is a biochemical, single-readout assay that uses extracted gene-proteins from insect cells in a cell-free assay. Measurements were taken 0.5 hour after chemical dosing in a 96-well plate.NVS_ADME_hCYP2A6 is one of one assay component(s) measured or calculated from the NVS_ADME_hCYP2A6 assay. It is designed to make measurements of enzyme activity, a form of enzyme reporter, as detected with fluorescence intensity signals by Fluorescence technology.Data from the assay component NVS_ADME_hCYP2A6 was analyzed into 1 assay endpoint. This assay endpoint, NVS_ADME_hCYP2A6, was analyzed in the positive analysis fitting direction relative to Acetonitrile as the negative control and baseline of activity. Using a type of enzyme reporter, loss-of-signal activity can be used to understand changes in the enzymatic activity as they relate to the gene CYP2A6. Furthermore, this assay endpoint can be referred to as a primary readout, because this assay has produced multiple assay endpoints where this one serves a enzymatic activity function. To generalize the intended target to other relatable targets, this assay endpoint is annotated to the cyp intended target family, where the subfamily is xenobiotic metabolism.
Sequence of human CYP2A6, CYP2A6 (gene 1548) (P11509 whole entry, looked up): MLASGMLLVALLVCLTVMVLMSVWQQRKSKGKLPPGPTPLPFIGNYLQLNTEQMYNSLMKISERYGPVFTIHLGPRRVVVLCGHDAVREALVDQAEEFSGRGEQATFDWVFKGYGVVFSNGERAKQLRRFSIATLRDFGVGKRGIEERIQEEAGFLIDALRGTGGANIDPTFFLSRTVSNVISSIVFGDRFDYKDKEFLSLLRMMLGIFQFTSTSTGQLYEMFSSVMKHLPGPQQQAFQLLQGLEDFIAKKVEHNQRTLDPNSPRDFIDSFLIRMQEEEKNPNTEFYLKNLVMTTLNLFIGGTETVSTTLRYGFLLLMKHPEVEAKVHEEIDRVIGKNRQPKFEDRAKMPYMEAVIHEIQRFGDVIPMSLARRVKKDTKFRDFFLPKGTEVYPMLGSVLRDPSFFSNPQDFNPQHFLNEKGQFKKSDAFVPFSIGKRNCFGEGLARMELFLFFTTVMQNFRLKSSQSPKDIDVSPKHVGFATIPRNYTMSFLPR
Binding assays used specific radioligands (tritiated, iodinated) with non-radioactive competitive displacement ligands in agonist or antagonist protocols (as indicated) and various reference compounds and inhibitors to titrate specific binding to receptors and transporters. Most enzyme assays (CYPs, kinases, phosphatases, proteases, HDACs) used recombinant protein and specific substrates (fluorescence mostly, some colorimetric and radioactive) and inhibitors, followed by a biochemical separation of substrate and product. All assays for the biochemical HTS were initially run in duplicate at a single concentration (10 uM for CYP450 assays and 25 uM for all others). Assay-chemical combinations meeting a pre-defined threshold (e.g., 30% inhibition and other criteria defined below) were then run in singleton concentration-response format with maximum concentration of 20 uM for CYPs and 50 uM for all others. Each assay was run with positive and negative controls, and concurrent controls on every plate. The follow-up (secondary) screen tested active chemical-pairs in concentration series, as well as a few additional assays not tested in the primary screen, some selected negative inactives, and several cases re-run in the concentration series for confirmatory purposes.

For test [10], the target named is human CYP19A1, CYP19A1 (gene 1588) (UniProt P11511). Description: NVS_ADME_hCYP19A1: NovaScreen (NVS) CYP450-related Enzyme Activity (ADME) Assay for human CYP19A1 (AID 2283098; active = hit-call score of the fitted dose curve at least 0.9, where 1 is the maximum;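 as to AC50: potency for inhibitors seen as loss of fluorescent enzyme signal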). An outline of the steps: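 Recombinant enzyme in a cell-free format, read 0.5 h after dosing by fluorescence from a fluorogenic substrate. Loss of signal was fitted against acetonitrile as baseline. Primary screen in duplicate at 10 uM, actives then tested in concentration series.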
Sequence of human CYP19A1, CYP19A1 (gene 1588) (P11511 whole entry, looked up): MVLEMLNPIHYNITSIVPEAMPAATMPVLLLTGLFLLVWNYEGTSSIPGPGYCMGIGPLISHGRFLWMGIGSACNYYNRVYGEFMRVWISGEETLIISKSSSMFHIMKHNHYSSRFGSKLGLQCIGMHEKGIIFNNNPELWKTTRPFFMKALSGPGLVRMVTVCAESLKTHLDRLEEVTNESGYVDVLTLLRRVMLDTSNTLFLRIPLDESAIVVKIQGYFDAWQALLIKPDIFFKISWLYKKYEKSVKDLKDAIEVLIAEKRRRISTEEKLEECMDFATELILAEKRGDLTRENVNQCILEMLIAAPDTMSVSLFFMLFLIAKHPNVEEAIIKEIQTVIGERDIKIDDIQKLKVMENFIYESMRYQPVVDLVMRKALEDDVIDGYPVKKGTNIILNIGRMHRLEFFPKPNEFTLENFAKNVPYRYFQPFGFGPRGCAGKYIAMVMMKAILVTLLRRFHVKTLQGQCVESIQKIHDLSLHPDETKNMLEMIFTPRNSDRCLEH

Sequence of E-selectin (Homo sapiens) (P16581 whole entry, looked up): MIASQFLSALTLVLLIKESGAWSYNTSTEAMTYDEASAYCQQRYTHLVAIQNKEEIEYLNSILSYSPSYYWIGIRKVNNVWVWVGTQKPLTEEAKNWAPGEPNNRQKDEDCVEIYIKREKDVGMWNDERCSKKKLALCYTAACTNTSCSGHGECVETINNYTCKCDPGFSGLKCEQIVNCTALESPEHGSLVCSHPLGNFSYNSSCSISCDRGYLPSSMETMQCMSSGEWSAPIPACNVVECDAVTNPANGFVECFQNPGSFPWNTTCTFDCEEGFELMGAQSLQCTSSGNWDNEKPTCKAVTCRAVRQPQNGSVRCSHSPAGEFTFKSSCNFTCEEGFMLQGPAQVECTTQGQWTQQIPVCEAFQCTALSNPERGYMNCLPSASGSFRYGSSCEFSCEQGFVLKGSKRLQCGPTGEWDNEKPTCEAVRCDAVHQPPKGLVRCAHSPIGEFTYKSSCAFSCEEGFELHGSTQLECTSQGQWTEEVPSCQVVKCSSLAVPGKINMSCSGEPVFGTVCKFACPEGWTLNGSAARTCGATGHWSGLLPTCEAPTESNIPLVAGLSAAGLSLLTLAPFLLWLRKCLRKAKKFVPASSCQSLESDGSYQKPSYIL
Sequence of human CYP1A1, CYP1A1 (gene 1543) (P04798 whole entry, looked up): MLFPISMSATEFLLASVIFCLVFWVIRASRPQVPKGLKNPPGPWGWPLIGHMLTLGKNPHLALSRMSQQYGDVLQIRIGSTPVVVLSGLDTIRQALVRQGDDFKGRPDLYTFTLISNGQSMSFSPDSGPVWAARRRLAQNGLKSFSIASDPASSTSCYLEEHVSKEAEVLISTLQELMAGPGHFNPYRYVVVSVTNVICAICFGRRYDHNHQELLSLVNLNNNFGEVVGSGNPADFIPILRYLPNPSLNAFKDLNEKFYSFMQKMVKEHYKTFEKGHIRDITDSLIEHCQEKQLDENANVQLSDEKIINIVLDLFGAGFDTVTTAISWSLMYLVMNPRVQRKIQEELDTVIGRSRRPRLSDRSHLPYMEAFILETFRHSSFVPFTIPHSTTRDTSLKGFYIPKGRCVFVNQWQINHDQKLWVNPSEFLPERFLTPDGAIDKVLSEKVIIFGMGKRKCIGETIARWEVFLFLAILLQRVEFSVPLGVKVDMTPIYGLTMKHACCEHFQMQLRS

With `COP(=S)(OC)Oc1nc(Cl)c(Cl)cc1Cl`, the result in test [1], in test [3], in test [4], in test [5], in test [7] and in test [8] was inactive. Besides, the AC50 in test [2] is 32 µM (active); in [6], 20 µM (active).
As for `OC(c1ccc(Cl)cc1)(c1cncnc1)c1ccccc1Cl` (configuration not stated), the AC50 is 25.5 µM (active) in [1]; 26.5 µM (active) in [2]; 32.9 µM (active) in test [3]; 3.45 µM (active) in [4]; 11.7 µM (active) in test [6]; 29.3 µM (active) in test [7]. For the same molecule, the AC50 in [9] is 2.37 µM (active); in test [8] it was 8.07 µM (active).
On to `CCOP(=S)(OCC)SCn1c(=O)oc2cc(Cl)ccc21`, for which the AC50 in [1] is 28.4 µM (active); in [2], 29.4 µM (active); in test [5], 26.8 µM (active); in test [6], 29 µM (active); in test [7] it was 31.9 µM (active); in test [9], 0.683 µM (active). In addition, the AC50 in [8] is 0.513 µM (active). Besides, the result in test [3], in test [4] and in test [10] was inactive.
With `CCOC(=O)CC(SP(=S)(OC)OC)C(=O)OCC` (configuration not stated), the result in test [1], in [2], in [3], in test [4], in test [5] and in [6] was inactive. For the same molecule, the result in test [7] and in [10] was inactive. Further, the results for the AC50 in [9] and in test [8] were 1.98 µM (active) and 2.87 µM (active), respectively.
`N#CC(CCc1ccc(Cl)cc1)(Cn1cncn1)c1ccccc1` (configuration not stated): the result in [1], in test [2], in test [3], in test [4], in test [5] and in [7] was inactive. The molecule was called inactive in test [10] and in test [8]. In [6], the AC50 is 8.6 µM (active).
Turning to `CS/C(C)=N/OC(=O)N(C)SN(C)C(=O)O/N=C(\C)SC`, the AC50 in test [1] is 30.1 µM (active); in test [2], 31.4 µM (active); in test [3] it was 35.6 µM (active); in test [4], 8.27 µM (active); in test [5] it was 16 µM (active); in [6] it was 5.3 µM (active). For the same molecule, the AC50 is 28.4 µM (active) in [7] and 10 µM (active) in [8].
As for `CNC(=O)ON=CC(C)(C)SC`, the result in test [1], in [2], in [3], in test [4], in [5] and in [6] was inactive. For the same molecule, the result in test [7] was inactive.
`COP(N)(=O)SC` (configuration not stated): the outcome in [1], in [2], in test [3], in test [4], in test [5] and in [6] was inactive. The result in test [7] and in test [10] was inactive.
For the molecule `CCCCC(CC)COC(=O)c1ccccc1C(=O)OCC(CC)CCCC` (configuration not stated), the result in test [1], in test [2], in test [3], in [4] and in [5] was inactive. In addition, the values for the half-maximal activity concentration (AC50) in test [7] and in test [10] were 5 µM (active) and 3.05 µM (active), respectively.
Consider `Oc1ccccc1-c1ccccc1`, for which the outcome in test [1], in test [2], in test [3], in test [4], in test [5] and in [6] was inactive. Also, in test [7], the outcome was inactive. Further, the AC50 in test [10] was 4.05 µM (active).
With `CC(Oc1ccc(Cl)cc1Cl)C(=O)O` (configuration not stated), the result in test [1], in test [2], in [3], in [4], in [5] and in test [6] was inactive. The result in [7] was inactive.
Take `COc1ccc(C(c2ccc(OC)cc2)C(Cl)(Cl)Cl)cc1`: the AC50 in [1] was 27.1 µM (active); in test [2] it was 14.4 µM (active); in test [3], 30.7 µM (active); in test [4], 31.5 µM (active); in test [5], 11.9 µM (active); in test [6] it was 12 µM (active). Further, the values for the AC50 in test [7] and in test [10] were 14.9 µM (active) and 3.76 µM (active), respectively. The molecule was classed as inactive in test [10].
Turning to `C=CC1(C)OC(=O)N(c2cc(Cl)cc(Cl)c2)C1=O` (configuration not stated), the result in test [1], in [2], in test [3], in test [4], in [5] and in test [6] was inactive. In addition, the outcome in test [7] and in [8] was inactive.
